Calls of active or inactive are those of the source. The calls were made as follows: active = hit-call score of the fitted dose curve at least 0.9, where 1 is the maximum; inactive = score below 0.9.
Test: APR_HepG2_CellLoss_72hr: Apredica 72-hour HepG2 Assay for Cell Loss (AID 2282915)
Conditions: high-content imaging
Experimental: APR_HepG2_72hr is a cell-based, multiplexed-readout assay that uses HepG2, a human liver cell line, with measurements taken at 72 hours after chemical dosing in a 384-well plate.APR_HepG2_CellLoss_72hr is one of 10 assay component(s) measured or calculated from the APR_HepG2_72hr assay. It is designed to make measurements of cell number, a form of viability reporter, as detected with fluorescence intensity signals by HCS Fluorescent Imaging technology.Data from the assay component APR_HepG2_CellLoss_72hr was analyzed into 1 assay endpoint. This assay endpoint, APR_HepG2_CellLoss_72hr, was analyzed with bidirectional fitting relative to DMSO as the negative control and baseline of activity. Using a type of viability reporter, measures of all nuclear dna for gain or loss-of-signal activity can be used to understand the viability at the cellular-level. Furthermore, this assay endpoint can be referred to as a secondary readout, because this assay has produced multiple assay endpoints where this one serves a viability function. To generalize the intended target to other relatable targets, this assay endpoint is annotated to the cell cycle intended target family, where the subfamily is proliferation.
Cells were treated with dimethyl sulfoxide (DMSO) as a solvent control at a final concentration of 0.5% v/v or with compounds in DMSO with a resulting final DMSO concentration of 0.5% v/v. Compound treatment was done at concentrations of 0.39, 0.78, 1.56, 3.12, 6.24, 12.5, 25, 50, 100, and 200 uM in duplicate on each plate. Cells were treated with compounds for 1, 24, or 72 hr. Carbonyl […] m-chloro-phenylhydrazone (CCCP) and taxol were used as positive controls for mitochondrial function and cytoskeletal stability, respectively; DMSO served as the negative control for this experiment. Cells were fixed by the direct addition of 50 uL formaldehyde in Hank's Balanced Salt Solution (HBSS) to a final concentration of 3.7%. After incubation in the fixation medium for 30 min at room temperature (293-298 K), cells were rinsed twice with HBSS and treated with cell permeabilization buffer (16 uL of 0.5% Triton X-100) for 10 min at room temperature (293-298 K) before labeling. For mitochondrial membrane potential and mitochondrial measurements, pre-fixed cells were incubated with 50 uL of MitoTracker Red CMXRos (Invitrogen) at a concentration of 250 nM for 30 min before fixation. In the remaining cases, post-fixed cells were labeled by incubation with a multiplexed mixture of primary antibodies in HBSS for 60 min at room temperature (293-298 K) to detect immunoreactivity of c-Jun (1:500), phospho-histone H3 (1:100), phospho-histone H2A.x (1:200), p53 (1:400), alpha-tubulin (1:200) and Hoechst 33342 (2 ug/mL). Cells were labeled for multiplexed imaging on two separate plates: a) Hoechst 33342, MitoTracker Red, phospho-histone H3, and alpha-tubulin, and b) Hoechst 33342, phospho-histone H2A.x, and c-Jun. A final rinse with HBSS (50 uL) was performed before analysis. The primary and secondary antibodies for the proteins were phospho-histone H3 (rabbit anti-phospho-histone H3 and FITC-donkey anti-rabbit IgG), phospho-histone H2A.x (mouse anti-phospho-histone H2A.x and FITC-donkey anti-mouse IgG), c-Jun (rabbit anti-phospho-c-Jun and Cy3-donkey anti-rabbit IgG), p53 (sheep anti-p53 and Cy5-donkey anti-sheep IgG), alpha-tubulin (mouse anti-alpha-tubulin and Cy5-donkey anti-mouse IgG). These antibodies are available as the CellCiphr HepG2 assay kit (Millipore).Digital images of each well were captured using a Cellomics ArrayScan VTI (Thermo Scientific Cellomics) (0.8 NA objective, 0.63x optical coupler, and XF-93 filter set) at 20x magnification. The images were acquired using the autofocus feature of the ArrayScan instrument, which entails the following steps. First, the camera focuses on channel 1 (Hoechst 33342), where nuclei are identified. Second, a Z offset of 1 um is used for capturing mitochondria (MitoTracker Red). […]

Compound	outcome	AC50
O=C(O)c1cccc(Oc2ccccc2)c1	inactive	
CC(=O)OC[C@H]1O[C@@](COC(C)=O)(O[C@H]2O[C@H](COC(C)=O)[C@@H](OC(C)=O)[C@H](OC(C)=O)[C@H]2OC(C)=O)[C@@H](OC(C)=O)[C@@H]1OC(C)=O	inactive	
CCCCC(CC)COC(=O)CCCCCCCCC(=O)OCC(CC)CCCC (stereo not given)		100 µM (active)
CCCN(C1CCN(C(=O)C2CCNCC2)CC1)[C@@H]1CCc2ccc(OC)cc2C1		95 µM (active)
O=C(CCCCCCCCc1cccnc1)N1CCC(C=C(c2ccccc2)c2ccccc2)CC1	inactive	
CCC(C)(C)C(=O)O[C@H]1C[C@@H](C)C=C2C=C[C@H](C)[C@H](CC[C@@H]3C[C@@H](O)CC(=O)O3)[C@H]21		26.8 µM (active)
O=C(O)c1cc(N=Nc2ccc(S(=O)(=O)Nc3ccccn3)cc2)ccc1O	inactive	
CCCCCCc1ccc(O)cc1O		71.5 µM (active)
CC(C)=CCCC(C)=CC=O	inactive	
Fc1ccccc1[C@@H](F)COC1CCC(Nc2ncnc3[nH]ncc23)CC1 (stereo not given in full)		59 µM (active)
Cc1c(-c2cccnc2)c2ccccc2n1CCCCC(=O)O	inactive	
CC(C)=CCCC(C)CCO (stereo not given)		0.0391 µM (active)
CNS(=O)(=O)c1cc(C(=O)N2CCC(CCN3C4CCC3CC(n3c(C)nc5ccccc53)C4)(c3cccc(F)c3)CC2)c(Cl)cc1F (stereo not given)		24 µM (active)
CCCC(=O)OCC	inactive	
C[C@](N)(Cc1ccc(O)c(O)c1)C(=O)O	inactive	
CN(C)c1ccc(N=NS(=O)(=O)O)cc1		71.7 µM (active)
CCCCC(CC)COC(=O)c1ccc(C(=O)OCC(CC)CCCC)cc1 (stereo not given)	inactive	
CC(C)CCO	inactive	
Cn1c(=O)c2c(ncn2C)n(C)c1=O	inactive	
O=C(O)c1cccc(N(Cc2cccnc2)c2ccc(OC(F)F)c(OC(F)F)c2)c1		23.5 µM (active)

Compound	outcome	AC50
COC(=O)CC(=O)OC	inactive	
CC(=O)OCCC(C)C	inactive	
O=C(NS(=O)(=O)/C=C/c1ccccc1)c1ccc(F)cc1Cl	inactive	
O=C(O)CC(O)C(=O)O (stereo not given)	inactive	
CC(C)c1cccc(C(C)C)c1N1C(=O)c2ccc(O)cc2C1=O		57.7 µM (active)
CC(C)CCCCCCOC(=O)c1ccc(C(=O)OCCCCCCC(C)C)c(C(=O)OCCCCCCC(C)C)c1	inactive	
Nc1nc2ncc(CNc3ccc(C(=O)N[C@@H](CCC(=O)O)C(=O)O)cc3)nc2c(=O)[nH]1	inactive	
CCOc1cccc(-n2cc(C(=O)N3CCN(c4cc(C(=O)O)c5ccccc5c4)CC3)nc2-c2ccc(C)cc2)c1		81.9 µM (active)
CNCc1ccc(NC(=O)c2c[nH]c3c2C(=O)CCC3)cc1		73.7 µM (active)
COC(=O)c1ccccc1O	inactive	
CC1(C)C(=O)N(Br)C(=O)N1Br	inactive	
O=P(OC(CCl)CCl)(OC(CCl)CCl)OC(CCl)CCl		47.1 µM (active)
O=C1CCC(N2C(=O)c3ccccc3C2=O)C(=O)N1 (stereo not given)	inactive	
Cc1ccc(N)cc1O		10.5 µM (active)
CC[C@H]1CC[C@H](NCc2cc3c(cc2OC)[C@H]2C[C@H]2C(=O)N3C)[C@H](c2ccccc2)N1		72.5 µM (active)
On1ccccc1=S		5.34 µM (active)
Clc1nc(Cl)c(Cl)c(Cl)c1Cl		72 µM (active)
CCOC(=O)CC(CC(=O)OCC)(OC(C)=O)C(=O)OCC		45.8 µM (active)
Nc1cccc(N)c1	inactive	
CC(C)CC(C)(O)C#CC(C)(O)CC(C)C (stereo not given)	inactive	

Source: PubChem BioAssay (EPA / NIEHS)
